# Sampled rows, rich in hits. Any-hit rate of the full collection: about 19%.
# IL-1B inflam inh: blocks inflammasome-driven IL-1 beta release | THP-1 LPS/ATP IL-1B secretion, AlphaLISA, 16 h; active compounds read low | activity change, % at 57.5 µM | 4.7% of 360,000 active | AID 743279; in the data active = activity change below about -50%; inconclusive = mostly about -30% to -49%
#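 Secreted IL-1B measured by AlphaLISA bead assay after 16 h compound exposure of THP-1 cells; compounds (final up to 57.5 uM) added 1 h before LPS (250 ng/mL) and ATP (1.25 mM) stimulation; lower signal means less secretion.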
# HT1080-NT tox: kills 2HG-producing HT-1080-NT fibrosarcoma cells | 1.6% of 360,000 active | HT-1080-NT fibrosarcoma viability, CellTiter-Glo ATP luminescence, 48 h | AID 686970 | Potency, µM (titrated, usually from 46.1 µM), for the others: at the top dose activity, negative = less viability, most hits filed as cytotoxic;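 note: NT is the 2HG producing partner of a matched IDH1 knockdown line; potency is the fitted concentration of half-maximal effect; 0% = DMSO-treated cells and -100% = media-only wells without cells; nearly all actives have a fitted effect of over 55% in size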
#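 Viability of the 2HG-overproducing fibrosarcoma line after 48 hours of compound exposure at 37 degrees C was determined by luminescence with CellTiter-Glo, and concentration-effect curves were then fitted and categorized.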
# ELG1 repair inh: inhibitors of ELG1-dependent DNA repair in HEK293T cells; Potency, µM (highest dose often 46.1 µM), inactives show at the highest dose activity change, negative = inhibition, usual class: inhibitors; 2.3% of 330,000 active; HEK293T ELG1-luciferase reporter, luminescence, 16 h; DNA damage induced by 5-fluorouridine; AID 504467; note: potency is the fitted concentration of half-maximal effect; nearly all actives have a fitted effect of over 55% in size
#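 Reporter activity after DNA damage by 5-fluorouridine is monitored. Compound-treated cells incubate 16 hr at 37 °C, then ONE-Glo is added for 30 min before luminescence reading.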
# DT40 TDP1 no CPT: qHTS for Inhibitors of human tyrosyl-DNA phosphodiesterase 1 (TDP1): qHTS in cells in absence of CPT. AID 686978, 2013. DT40 Tdp1-/- hTDP1 cells, no CPT, ATP luminescence, 48 h. 15% of 420,000 active. Potency, µM (series often up to 46.2 µM), for inactives: top-dose activity change, negative = growth inhibition, most hits filed as inhibitors; note: potency is the fitted concentration of half-maximal effect; nearly all actives have a fitted effect of over 55% in size
#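 Growth kinetics read by CellTiter-Glo luminescence after ≥48 hr at 37 °C. Cells: DT40 Tdp1-/- stably carrying human TDP1, 400 per well, compound exposure in the absence of CPT (DMSO vehicle).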
# HT1080 IDH1KD tx: HT-1080 IDH1 knockdown cell toxicity (counter line); 2% of 360,000 active; HT-1080 IDH1 knockdown viability, ATP luminescence, 48 h; Potency, µM (top dose mostly 46.1 µM), inactives show top-dose activity, negative = toxicity, usual class: cytotoxic; AID 686971;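 note: potency is the fitted concentration of half-maximal effect; 0% = DMSO wells and -100% = cell-free medium wells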
#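 CellTiter-Glo luminescence after 48 h compound exposure at 37 degrees C of IDH1-knockdown HT-1080 cells in 5% FBS RPMI. %Activity scaled between DMSO wells and cell-free media wells, with curves fitted and assigned curve classes.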
# DT40 TDP1 CPT: DT40-hTDP1 cell growth loss with CPT; chicken DT40 Tdp1-/-;hTDP1 cells + 20 nM CPT, ATP luminescence, 48 h; 12% of 420,000 active; Potency, µM (series often up to 46.2 µM), for the others: at the top dose activity change, negative = growth inhibition, hits mostly inhibitors; note: potency is the fitted concentration of half-maximal effect; nearly all actives have a fitted effect of over 55% in size
#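 Chicken DT40 Tdp1-/- cells complemented with human TDP1, 400 cells/well, exposed to compounds plus 20 nM camptothecin for at least 48 h at 37 C; viability read as ATP content by CellTiter-Glo luminescence.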
# Starred values were filed as active, the others as inactive; ? = inconclusive; / = not tested or not shown; [ ] = another dose, or the depositor's remark. Unless noted, calls come from the whole dose curve; as a rule, active = well fitted curve in the direction sought with a large enough effect; inconclusive = small, poorly fitted or top-dose-only effect, or another doubt; inactive = no such curve, though single readings can be large; an effect the other way counts as inactive or inconclusive. Unless noted, % is set by controls: 0 for no effect and ±100 for the full control effect.
SMILES,IL-1B inflam inh,HT1080-NT tox,ELG1 repair inh,DT40 TDP1 no CPT,HT1080 IDH1KD tx,DT40 TDP1 CPT
COc1ccc(NC(=O)CSc2nc(=O)n(CCN(C)C)c3c2CCCC3)cc1,10,4%,?,-14%,2%,-25%
Cc1nn(Cc2ccccc2)c(Cl)c1/C=C/C(=O)OCC(=O)N1CCCC1=O,13,15%,-3%,17%,9%,13%
Cc1ccc2sc(-c3ccc(NC(=O)c4cc(-n5cnnc5)ccc4Cl)cc3)nc2c1,-16,-2%,?,9.2µM*,9%,13µM*
CC(NCc1ccccc1O)c1ccccc1 (stereo unspecified),10,2%,-4%,22%,-3%,-15%
O=C(NCc1ccc(Cl)cc1)c1ccc(CNS(=O)(=O)c2ccc(F)cc2)cc1,/,/,/,-4%,/,-19%
O=C(NCc1cccs1)C1CC(c2ccccc2O)=NO1 (stereo unspecified),19,-15%,26%,?,-2%,21µM*
CCC(C)NC(=O)C1=CC(c2ccc3c(c2)OCO3)=NS(=O)(=O)N1C (stereo unspecified),/,/,/,-13%,/,8%
COc1cc(OC)nc(C(NC(=O)C2CCN(Cc3ccc(Oc4ccccc4)cc3)CC2)c2ccc(F)cc2)n1 (stereo unspecified),-18,28%,/,?,29%,26µM*
CC(C)(C)c1ccc(CC(=O)N2CCC2(C)C(=O)NCCC#N)cc1 (stereo unspecified),28,-2%,/,?,-1%,?
CC(C)(C)OC(=O)NCc1ccc(CNC(=O)c2nc[nH]c2C(=O)N2CCN(C(=O)OC(C)(C)C)CC2)cc1,18,-3%,12µM*,18µM*,2%,?
C[C@H](NC(=O)c1nc[nH]c1C(=O)N[C@@H](C)C(=O)OCc1ccccc1)C(=O)OCc1ccccc1,12,1%,?,-8%,3%,-4%
COC(=O)C1(Cc2cc(-c3ccc(Cl)cc3)no2)CCN(C(=O)OC(C)(C)C)CC1,?,?,-26%,18µM*,-6%,?
CCOc1cc(/C=N/Nc2nc(Nc3ccccc3)nc(N3CCCCC3)n2)ccc1OCC(=O)O,3,-6%,12%,-23%,1%,-12%
COc1cccc(Cn2c(=O)c(-c3cc(F)cc(F)c3)nc3cnc(N4CCOCC4)nc32)c1,/,/,/,4%,/,-1%
COc1ccc(CCC(=O)NCCNC(=O)CCc2ccc(OC)cc2)cc1,-6,-11%,-2%,-2%,-4%,8%
CCN(CC)C(=O)c1cc([N+](=O)[O-])cc2c1-c1ccc([N+](=O)[O-])cc1C2=C(C#N)C#N,-16,-13%,-19%,16µM*,-4%,0.65µM*
COc1cc(/C=N\NC(=O)CNC(=O)C2COc3ccccc3O2)ccc1O (stereo unspecified),17,1%,0%,-2%,4%,?
O=C(NCc1ccco1)Nc1nnc([C@H]2C[C@H](O)[C@@H](CO)O2)s1,17,15%,/,-5%,19%,-3%
CC(C)CNC(=O)COc1ccc(Sc2ccc(OCC(=O)NCC(C)C)cc2)cc1,0,-1%,-1%,1.6µM*,-19%,?
O=S(=O)(NCc1ccccc1)c1cccs1,11,6%,6%,-43%,-5%,0.082µM*
C=C(C)CNC(=S)N/N=C/c1c(F)cccc1F,-15,-16%,-5%,16µM*,-13%,?
CCc1ccc(C2=NN(c3ccc(S(N)(=O)=O)cc3)C(c3ccc(F)cc3)C2)cc1 (stereo unspecified),-87*,?,-12%,?,?,18µM*
O=C(c1ccco1)N1CCN(c2c([N+](=O)[O-])nn(-c3cccc(Cl)c3)[n+]2[O-])CC1,41,-2%,?,?,13%,16µM*
O=C(c1cccc([N+](=O)[O-])c1)N1CCN(c2cccc(Cl)c2)CC1,-3,?,?,18µM*,?,18µM*
O=C(CCCN1C(=O)/C(=C/c2cccs2)SC1=S)Nc1ccc(C(=O)O)cc1,8,-13%,18%,-20%,0%,4%
SMILES,IL-1B inflam inh,HT1080-NT tox,ELG1 repair inh,DT40 TDP1 no CPT,HT1080 IDH1KD tx,DT40 TDP1 CPT
COc1ccc([C@H]2CC(=O)C=C(c3ccc(-c4ccccc4)c(F)c3)C2)cc1OC,11,5%,?,?,10%,?
O=C(O)CNc1ccc(S(=O)(=O)C(F)(F)F)cc1[N+](=O)[O-],44,3%,12%,-2%,0%,-3%
CCC(C)(C)n1nnnc1C(c1cc2ccc(OC)cc2[nH]c1=O)N1CCc2ccccc2C1 (stereo unspecified),-65*,-6%,?,?,?,?
Cc1ccc(Nc2c([N+](=O)[O-])c(=O)n(C)c3ccccc23)cc1C,1,?,?,?,?,?
O=C1Nc2ccccc2C1(O)Cc1ccccn1 (stereo unspecified),0,8%,7%,2%,-11%,16%
Cc1oc(-c2ccccc2NC(=O)C2CCC2)nc1CNC(=O)c1c(F)ccc(F)c1F,/,/,/,-14%,/,3%[9.04 µM]
Cc1cc(C)n2nc(SCC(=O)NC3CCCCC3)nc2n1,-4,8%,19%,-11%,8%,6%
CC(C)Cn1c(N)c(C(=O)NCC2CCCO2)c2nc3ccccc3nc21 (stereo unspecified),-80*,?,8.9µM*,26µM*,?,?
Cn1c(SCC(=O)N/N=C/c2cc([N+](=O)[O-])ccc2O)nnc1-c1ccccc1,73,-17%,9.2µM*,?,-3%,?
Cc1cccc(N(CC(=O)NC(C)C)C(=O)CCC(=O)Nc2nccs2)c1,-16,-4%,-16%,4%,12%,2%
Cc1ccc(Cn2ccn(CC(=O)Nc3ccccc3C(F)(F)F)c(=O)c2=O)cc1,/,/,/,-2%,/,0%
CN(C)C(=O)c1ccc(-c2ccc3ncnc(N4CCNCC4)c3c2)cc1,/,/,/,-19%,/,-9%
CCc1ccc(/C=C/C(=O)c2cc(Br)ccc(=O)c2O)cc1,-1,21µM*,-17%,5.2µM*,?,3.3µM*

# Compound activity from PubChem.
